According to PubChem BioAssay (Tox21):
Several values for one entry are separate records, joined by “and”; a condition that tells them apart may be missing. Identical values can stand only once. Results filed as inconclusive are left out. A call without a number means that no potency is given here. Activity calls are given as the source filed them. Calls follow the shape of the full dose curve.

Assay: qHTS assay for small molecules that induce genotoxicity in human embryonic kidney cells expressing luciferase-tagged ATAD5 - cell viability (AID 651634); also: nearly all actives have a fitted effect of over 25% in size
Conditions: HEK293T ATAD5-luc cells viability, CellTiter-Fluor, 15.5 h; series mostly up to 83.3 µM
How it was run: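 HEK293T cells expressing luciferase-tagged ATAD5 were exposed to compound or DMSO for 15.5 hr at 37C, 5% CO2. Viability was then read as live-cell protease activity by CellTiter-Fluor fluorescence after 30 min at 37C.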
Potency is read from the fitted curve at half-maximal effect.

SMILES	Potency
CCCCOC(=O)COC(=O)c1ccccc1C(=O)OCCCC	inactive
CC(C)(C#N)N=NC(C)(C)C#N	inactive
c1ccc(C2CO2)cc1 (stereo not drawn)	inactive
CC(C)Nc1nc(Cl)nc(NC(C)C)n1	inactive
CC(C)CON=O	inactive
Clc1cccc(Cl)c1	inactive
CCCCCCCCCCCCCl	inactive
COP(=S)(OC)Oc1ccc(Sc2ccc(OP(=S)(OC)OC)cc2)cc1	inactive
Nc1ncn[nH]1	inactive
CC(C)(O)C#N	inactive
NC(=O)CN1CCCC1=O	inactive
CCNc1nc(Cl)nc(NC(C)(C)C#N)n1	inactive
O=C1CCCO1	inactive
CCCCCCCC[N+](C)(CCCCCCCC)CCCCCCCC	21.6 µM (active) and 19.3 µM (active)
CN(C)c1nc(=O)n(C2CCCCC2)c(=O)n1C	inactive
Cn1c(-c2ccccc2)cc(-c2ccccc2)[n+]1C	inactive
N#CCCCCC#N	inactive
C[C@]12CCC(=O)C=C1CC[C@@H]1[C@@H]2CC[C@@]2(C)[C@H]1CC[C@]2(C)O	inactive
Clc1ccc(C(Cl)(Cl)Cl)cc1	inactive

SMILES	Potency
O=P(OCCCl)(OCCCl)OCCCl	inactive
CC[n+]1c(-c2ccccc2)c2cc(N)ccc2c2ccc(N)cc21	23.7 µM (active) and 54.2 µM (active)
CCOP(=O)(OCC)OCC	inactive
COc1ccc(O)c(C(C)(C)C)c1	inactive
CN(C)c1ccccc1	inactive
CCC1(c2ccc(N)cc2)CCC(=O)NC1=O (stereo not drawn)	inactive
CCOP(=S)(OCC)SCn1c(=O)oc2cc(Cl)ccc21	inactive
CC(C)=CC1C(C(=O)OCc2cccc(Oc3ccccc3)c2)C1(C)C (stereo not drawn)	inactive
O=C(O)c1nn(Cc2ccc(Cl)cc2Cl)c2ccccc12	inactive
N#Cc1nn(-c2c(Cl)cc(C(F)(F)F)cc2Cl)c(N)c1S(=O)C(F)(F)F (stereo not drawn)	inactive
O=NN(c1ccccc1)c1ccccc1	inactive
N#Cc1cccnc1	inactive
CC(C)COC(=O)c1ccccc1C(=O)OCC(C)C	inactive
O=[N+]([O-])c1ccc(Nc2ccccc2)cc1	54.5 µM (active)
CNC(=O)Oc1cccc2c1OC(C)(C)C2	inactive
ClC(Cl)=C(Cl)C(Cl)=C(Cl)Cl	inactive
CCCCOCC1CO1 (stereo not drawn)	inactive
ClCc1ccccn1	inactive
O=[N+]([O-])/N=C1\NCCN1Cc1ccc(Cl)nc1	inactive
